These results are taken from PubChem BioAssay (Tox21).

Molecules are shown by their SMILES. “And” between values parts separate entries of the source, which are not always exact repeats. Equal entries are not always repeated. Records with an inconclusive call do not appear. The source holds several records for some structures; these can differ, active in one and inactive in another. The source made the active and inactive calls. Unless noted, calls follow the shape of the dose curve; as a rule, active = well fitted curve in the direction sought with a large enough effect in the repeat runs; inconclusive = weak or mixed curves; inactive = no such curve, though single readings can be large; an effect the other way counts as inactive or inconclusive.

The nature of test [1]: Caspase-3/7 induction in CHO-K1 cells by small molecules, qHTS assay (AID 1346980). Also: nearly all actives have a fitted effect of over 15% in size. Summed up: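 Wild-type CHO-K1 cells exposed to compounds for 17hr at 37 C, 5% CO2. Caspase-3/7 activity then measured by Caspase-Glo 3/7 luminescence after 30min at room temperature.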
The nature of test [2]: Caspase-3/7 induction in HepG2 cells by small molecules, qHTS cell viability counter screen (AID 1346981). Also: series mostly up to about 92 µM; nearly all actives have a fitted effect of over 30% in size. The method, boiled down: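 Treatment of HepG2 cells with DMSO-delivered compounds ran 16 hr at 37 C following a 5-hr pre-incubation of 2,000 cells/well. CellTiter-Fluor fluorescence, read after 1 hr, served as the viability measure in a qHTS format.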
The target of test [3] is Nuclear receptor subfamily 1 group I member 2 (Homo sapiens) (UniProt O75469). The test is described as follows: Human pregnane X receptor (PXR) small molecule agonists, qHTS assay (AID 1346982). Also: nearly all actives have a fitted effect of over 35% in size. The method, boiled down: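 Stable HepG2 line reporting PXR-mediated CYP3A4 expression via luciferase. Treatment: 24 hr with compounds in DMSO at 37 C. Detection: ONE-Glo luminescence.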

Test [4] concerns the target Acetylcholinesterase (Homo sapiens) (UniProt P22303). In words: Acetylcholinesterase (AChE) small molecule antagonists: colormetric cell-based qHTS assay (AID 1347395; calls by dose curve; also: nearly all actives have a fitted effect of over 30% in size). The method, boiled down:
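After overnight attachment at 37 C, SH-SY5Y cells get 30 min compound exposure; detection cocktail (acetylthiocholine, DTNB) then incubates 90 min at 37 C, and absorbance reflects AChE-generated thiocholine.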

For test [5] the target is unchanged. In words: Acetylcholinesterase (AChE) small molecule antagonists: enzyme-based qHTS assay (AID 1347397; calls by dose curve; also: nearly all actives have a fitted effect of over 55% in size). To be noted: Potency: AChE enzyme activity inhibition. Summed up:
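Colorimetric DTNB read-out of thiocholine released from acetylthiocholine by recombinant human AChE (50 mU/mL as dispensed). Compounds were preincubated 30 min at RT before substrate/DTNB addition, with a 10 min RT reaction.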

Test [6] shares this target. The test is described as follows: Acetylcholinesterase (AChE) small molecule antagonists: fluorescence cell-based qHTS assay (AID 1347398; calls by dose curve; also: nearly all actives have a fitted effect of over 50% in size). To be noted: Potency: AChE activity. The method, boiled down:
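SH-SY5Y, 2,000 cells/well, attached overnight; cmpd 30 min 37 C; acetylthiocholine/Thiolite Green cocktail 40 min RT; fluorescence Ex/Em 490/520 nm.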

The target in test [7] is Cytochrome P450 2D6 (Homo sapiens) (UniProt P10635). In words: Cytochrome P450 Family 2 Subfamily D Member 6 (CYP2D6) small molecule antagonists: luciferase reporter qHTS assay (AID 1671196). Also: series mostly up to about 120 µM; nearly all actives have a fitted effect of over 50% in size. The method, boiled down: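 Chemicals tested for interference with CYP2D6 activity; proluciferin substrate, NADPH regeneration, 1 h at room temperature, luminescent detection.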
Test [8] has as its target Cytochrome P450 2C19 (Homo sapiens) (UniProt P33261). In words: Cytochrome P450 Family 2 Subfamily C Member 19 (CYP2C19) small molecule antagonists: luciferase reporter qHTS assay (AID 1671197). Also: nearly all actives have a fitted effect of over 65% in size. Also: potency is read from the fitted curve at half-maximal effect. Summed up: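 Quantitative high-throughput screen of the Tox21 library using CYP2C19 with proluciferin substrate. Reaction: NADPH regeneration, 37C, 1 h, after 10 min compound preincubation at room temperature. Readout: luminescence.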

In test [9] the target is Cytochrome P450 2C9 (Homo sapiens) (UniProt P11712). The test is described as follows: Cytochrome P450 Family 2 Subfamily C Member 9 (CYP2C9) small molecule antagonists: luciferase reporter qHTS assay (AID 1671198). Also: series mostly up to about 120 µM; nearly all actives have a fitted effect of over 50% in size. Summed up: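 P450-Glo proluciferin substrate with CYP2C9 enzyme; 10 min RT preincubation, then NADPH regeneration 1 h at 37C; luciferin detection reagent 20 min RT, luminescence in relative luminescence units.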

Test [10] has as its target Cytochrome P450 1A2 (Homo sapiens) (UniProt P05177). In words: Cytochrome P450 Family 1 Subfamily A Member 2 (CYP1A2) small molecule antagonists: luciferase reporter qHTS assay (AID 1671199). Also: nearly all actives have a fitted effect of over 50% in size. Also: potency is read from the fitted curve at half-maximal effect. Summed up: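 Read-out is luminescence from luciferin detection reagent (20 min) proportional to CYP1A2 activity; compounds in DMSO preincubated 10 min with enzyme and proluciferin substrate, then NADPH regeneration solution, 1 h, room temperature.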

Test [11] deals with Voltage-gated inwardly rectifying potassium channel KCNH2 (Homo sapiens) (UniProt Q12809). The test is described as follows: Human Ether-a-go-go-Related Gene (hERG) channel small molecule antagonists: fluorescence cell-based qHTS assay (AID 1671200). Summed up: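 In this thallium-flux screen, overnight-cultured U2OS cells bearing the channel are dye-loaded in darkness for an hour, rested 10 min at room temperature, and then monitored kinetically at 480/540 nm for two minutes post-stimulus.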

For test [12], the target named is Cytochrome P450 3A4 (Homo sapiens) (UniProt P08684). The test is described as follows: Cytochrome P450 Family 3 Subfamily A Member 4 (CYP3A4) small molecule antagonists: luciferase reporter qHTS assay (AID 1671201). The method, boiled down:
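CYP3A4 activity was followed with a P450-Glo proluciferin substrate. Test compounds in DMSO were preincubated 10 min; NADPH regeneration then ran 1 h, and light output was read 20 min after detection reagent.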

Test [13] deals with Acetylcholinesterase (Homo sapiens) (UniProt P22303). In words: Acetylcholinesterase (AChE) small molecule antagonists: enzyme-based qHTS assay with human liver microsomes (AID 1347399; calls by dose curve; also: nearly all actives have a fitted effect of over 60% in size). To be noted: Potency: qHTS inhibition. Summed up: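 Recombinant human AChE (50 mU/mL in the enzyme mix) and human liver microsomes (0.25 mg/mL final) were preincubated with compound and NADPH (0.25 mg/mL final) for 30 min at 37 C. Acetylthiocholine/DTNB was then added; thiocholine was read colorimetrically after 10 min at room temperature.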

The target of test [14] is Nuclear receptor subfamily 1 group I member 2 (Rattus norvegicus) (UniProt Q9R1A7). The test is described as follows: Rat pregnane X receptor (rPXR) activation by small molecules, qHTS assay (AID 1346983). Also: nearly all actives have a fitted effect of over 20% in size. The following applies: rPXR luciferase reporter cells, One-Glo luminescence, 24 h; stronger effect = higher value. Summed up: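 Cell-based rPXR activation assay: rPXR cells, 2,000 per well, rested 5hr at 37 C, then exposed to compounds in DMSO for 24 hr at 37 C. Luciferase activity read by One-Glo luminescence after 30 min at room temperature.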

Test [15] deals with Nuclear receptor subfamily 1 group I member 2 (Homo sapiens) (UniProt O75469). The test is described as follows: CYP3A4 induction through human pregnane X receptor (PXR) by small molecules, qHTS assay (AID 1346984). Also: nearly all actives have a fitted effect of over 40% in size. Summed up:
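After 24 h at 37C with compound, DPX-2 cells (HepG2, co-transfected PXR response element and CYP3A4 promoter-luciferase) got 3uM final P450-Glo Luciferin-IPA for 3 h; One-Glo luminescence followed.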

The target is the same in test [16]. The test is described as follows: Human pregnane X receptor (PXR) activation by small molecules, qHTS assay (AID 1346985). Also: nearly all actives have a fitted effect of over 40% in size. Summed up: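 DPX-2 cells (HepG2 co-transfected with a PXR response element and a CYP3A4-promoter luciferase construct) were seeded at 2,000 per well, rested 5 hr at 37C, then exposed to DMSO-dissolved compounds for 24 hr. Activation was read as luciferase luminescence.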
% is scaled to controls: 0 for no effect and ±100 for the full control effect.

Cytochrome P450 2D6 (Homo sapiens), sequence (P10635 whole entry, looked up): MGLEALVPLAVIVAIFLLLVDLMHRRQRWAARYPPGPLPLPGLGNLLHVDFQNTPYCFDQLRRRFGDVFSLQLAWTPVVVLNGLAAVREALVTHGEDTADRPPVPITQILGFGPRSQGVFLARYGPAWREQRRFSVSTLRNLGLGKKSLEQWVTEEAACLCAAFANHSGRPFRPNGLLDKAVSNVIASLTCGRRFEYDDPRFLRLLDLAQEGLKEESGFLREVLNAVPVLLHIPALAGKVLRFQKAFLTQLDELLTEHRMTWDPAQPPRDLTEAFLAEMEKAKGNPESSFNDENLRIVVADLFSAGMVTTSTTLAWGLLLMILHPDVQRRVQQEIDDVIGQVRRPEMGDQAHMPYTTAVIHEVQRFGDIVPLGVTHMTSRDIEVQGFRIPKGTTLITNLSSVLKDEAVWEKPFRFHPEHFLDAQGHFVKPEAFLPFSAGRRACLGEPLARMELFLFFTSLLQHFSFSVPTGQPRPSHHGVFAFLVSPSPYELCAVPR
Voltage-gated inwardly rectifying potassium channel KCNH2 (Homo sapiens), sequence (Q12809 whole entry, looked up): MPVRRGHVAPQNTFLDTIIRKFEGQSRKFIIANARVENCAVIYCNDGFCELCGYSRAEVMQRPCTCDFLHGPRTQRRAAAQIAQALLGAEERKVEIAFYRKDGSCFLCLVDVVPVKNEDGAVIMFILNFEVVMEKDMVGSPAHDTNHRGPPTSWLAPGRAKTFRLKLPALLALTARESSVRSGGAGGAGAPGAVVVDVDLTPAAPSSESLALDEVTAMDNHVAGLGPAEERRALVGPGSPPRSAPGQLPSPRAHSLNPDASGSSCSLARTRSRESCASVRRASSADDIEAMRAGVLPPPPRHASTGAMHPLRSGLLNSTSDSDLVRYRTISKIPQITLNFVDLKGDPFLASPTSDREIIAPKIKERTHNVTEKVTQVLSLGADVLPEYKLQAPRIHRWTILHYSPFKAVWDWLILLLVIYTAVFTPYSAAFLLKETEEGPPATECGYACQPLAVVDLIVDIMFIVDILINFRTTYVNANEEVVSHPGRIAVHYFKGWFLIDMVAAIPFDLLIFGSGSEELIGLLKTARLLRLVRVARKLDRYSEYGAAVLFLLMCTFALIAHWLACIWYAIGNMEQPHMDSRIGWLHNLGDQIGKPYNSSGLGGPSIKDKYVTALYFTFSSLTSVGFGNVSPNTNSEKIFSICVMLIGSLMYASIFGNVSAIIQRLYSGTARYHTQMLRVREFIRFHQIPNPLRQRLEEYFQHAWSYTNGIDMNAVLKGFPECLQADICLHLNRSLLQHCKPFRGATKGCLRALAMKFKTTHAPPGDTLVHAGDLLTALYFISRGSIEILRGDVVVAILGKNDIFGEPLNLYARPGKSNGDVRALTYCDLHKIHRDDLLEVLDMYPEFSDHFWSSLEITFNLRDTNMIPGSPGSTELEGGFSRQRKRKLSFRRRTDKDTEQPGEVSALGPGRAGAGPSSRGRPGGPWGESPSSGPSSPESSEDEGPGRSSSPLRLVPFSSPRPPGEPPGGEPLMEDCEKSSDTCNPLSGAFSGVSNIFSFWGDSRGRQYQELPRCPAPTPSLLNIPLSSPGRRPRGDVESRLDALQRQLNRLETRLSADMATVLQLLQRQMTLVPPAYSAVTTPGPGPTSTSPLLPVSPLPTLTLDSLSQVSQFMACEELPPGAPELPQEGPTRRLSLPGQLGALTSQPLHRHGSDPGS
Acetylcholinesterase (Homo sapiens), sequence (P22303 whole entry, looked up): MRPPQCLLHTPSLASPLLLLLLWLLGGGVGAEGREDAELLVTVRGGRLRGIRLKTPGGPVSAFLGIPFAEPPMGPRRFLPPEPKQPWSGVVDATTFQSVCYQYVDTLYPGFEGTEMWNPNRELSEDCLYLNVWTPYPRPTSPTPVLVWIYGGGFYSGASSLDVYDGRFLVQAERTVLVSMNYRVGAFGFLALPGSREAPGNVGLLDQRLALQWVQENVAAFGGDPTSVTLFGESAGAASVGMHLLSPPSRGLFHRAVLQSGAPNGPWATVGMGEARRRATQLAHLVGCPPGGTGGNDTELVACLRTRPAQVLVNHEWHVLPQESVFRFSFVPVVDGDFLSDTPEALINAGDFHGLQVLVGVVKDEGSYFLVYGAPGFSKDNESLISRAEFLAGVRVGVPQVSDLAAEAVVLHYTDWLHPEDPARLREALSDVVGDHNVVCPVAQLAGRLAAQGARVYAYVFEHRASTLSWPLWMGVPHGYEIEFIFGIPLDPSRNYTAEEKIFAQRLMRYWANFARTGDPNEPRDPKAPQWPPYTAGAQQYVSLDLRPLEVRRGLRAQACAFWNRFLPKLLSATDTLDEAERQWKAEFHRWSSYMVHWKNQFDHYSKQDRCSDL
Cytochrome P450 3A4 (Homo sapiens), sequence (P08684 whole entry, looked up): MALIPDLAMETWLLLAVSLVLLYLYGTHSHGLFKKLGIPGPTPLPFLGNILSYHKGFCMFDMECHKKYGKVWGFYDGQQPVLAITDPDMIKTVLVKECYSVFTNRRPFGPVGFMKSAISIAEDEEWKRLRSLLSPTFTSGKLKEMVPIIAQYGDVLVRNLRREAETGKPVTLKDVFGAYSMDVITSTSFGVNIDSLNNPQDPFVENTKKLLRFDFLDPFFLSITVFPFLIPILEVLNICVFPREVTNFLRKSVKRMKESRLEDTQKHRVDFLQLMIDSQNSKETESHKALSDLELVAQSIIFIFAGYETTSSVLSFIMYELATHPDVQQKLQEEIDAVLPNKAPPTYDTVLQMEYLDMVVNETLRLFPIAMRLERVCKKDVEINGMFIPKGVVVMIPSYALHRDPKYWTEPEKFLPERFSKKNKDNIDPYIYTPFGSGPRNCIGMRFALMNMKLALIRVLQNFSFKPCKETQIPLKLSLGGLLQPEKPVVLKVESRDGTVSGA
Cytochrome P450 2C9 (Homo sapiens), sequence (P11712 whole entry, looked up): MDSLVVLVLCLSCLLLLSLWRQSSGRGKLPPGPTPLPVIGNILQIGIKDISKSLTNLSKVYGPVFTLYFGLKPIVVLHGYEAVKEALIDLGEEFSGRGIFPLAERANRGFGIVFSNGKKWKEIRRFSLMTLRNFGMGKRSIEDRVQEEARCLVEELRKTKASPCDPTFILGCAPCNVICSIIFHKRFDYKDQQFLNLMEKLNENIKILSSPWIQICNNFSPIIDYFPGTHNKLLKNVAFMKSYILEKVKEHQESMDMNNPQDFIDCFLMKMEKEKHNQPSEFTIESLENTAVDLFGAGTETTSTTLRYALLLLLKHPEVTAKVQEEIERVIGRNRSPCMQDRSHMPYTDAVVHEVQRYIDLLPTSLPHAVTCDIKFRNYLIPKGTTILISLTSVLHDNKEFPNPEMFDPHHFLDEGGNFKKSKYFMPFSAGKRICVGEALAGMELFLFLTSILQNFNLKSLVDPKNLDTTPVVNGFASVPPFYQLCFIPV
Nuclear receptor subfamily 1 group I member 2 (Homo sapiens), sequence (O75469 whole entry, looked up): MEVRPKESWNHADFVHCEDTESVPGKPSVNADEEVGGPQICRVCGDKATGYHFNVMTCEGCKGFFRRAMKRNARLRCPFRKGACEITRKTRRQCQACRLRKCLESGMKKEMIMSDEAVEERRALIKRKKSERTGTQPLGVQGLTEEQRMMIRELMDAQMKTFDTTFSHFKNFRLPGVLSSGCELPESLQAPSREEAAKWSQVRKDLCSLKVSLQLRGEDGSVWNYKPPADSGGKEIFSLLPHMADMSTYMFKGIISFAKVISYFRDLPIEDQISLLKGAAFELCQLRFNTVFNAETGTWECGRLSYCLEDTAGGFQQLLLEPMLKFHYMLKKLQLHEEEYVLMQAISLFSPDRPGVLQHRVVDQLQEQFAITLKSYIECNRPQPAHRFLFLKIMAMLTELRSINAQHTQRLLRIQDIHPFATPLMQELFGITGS
Cytochrome P450 2C19 (Homo sapiens), sequence (P33261 whole entry, looked up): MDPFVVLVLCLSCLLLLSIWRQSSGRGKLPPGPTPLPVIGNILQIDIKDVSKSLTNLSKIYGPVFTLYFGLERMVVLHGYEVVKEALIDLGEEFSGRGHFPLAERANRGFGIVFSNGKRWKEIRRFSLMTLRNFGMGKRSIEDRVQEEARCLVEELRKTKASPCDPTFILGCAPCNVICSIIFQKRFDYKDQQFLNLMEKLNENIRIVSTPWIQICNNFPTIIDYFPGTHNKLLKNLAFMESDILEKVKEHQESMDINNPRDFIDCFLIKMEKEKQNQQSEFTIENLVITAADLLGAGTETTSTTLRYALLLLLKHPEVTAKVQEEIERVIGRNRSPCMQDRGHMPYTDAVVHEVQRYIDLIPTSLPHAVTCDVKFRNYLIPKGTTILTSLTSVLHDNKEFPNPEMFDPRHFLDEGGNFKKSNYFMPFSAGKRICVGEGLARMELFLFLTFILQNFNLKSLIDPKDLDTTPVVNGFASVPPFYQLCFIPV
Cytochrome P450 1A2 (Homo sapiens), sequence (P05177 whole entry, looked up): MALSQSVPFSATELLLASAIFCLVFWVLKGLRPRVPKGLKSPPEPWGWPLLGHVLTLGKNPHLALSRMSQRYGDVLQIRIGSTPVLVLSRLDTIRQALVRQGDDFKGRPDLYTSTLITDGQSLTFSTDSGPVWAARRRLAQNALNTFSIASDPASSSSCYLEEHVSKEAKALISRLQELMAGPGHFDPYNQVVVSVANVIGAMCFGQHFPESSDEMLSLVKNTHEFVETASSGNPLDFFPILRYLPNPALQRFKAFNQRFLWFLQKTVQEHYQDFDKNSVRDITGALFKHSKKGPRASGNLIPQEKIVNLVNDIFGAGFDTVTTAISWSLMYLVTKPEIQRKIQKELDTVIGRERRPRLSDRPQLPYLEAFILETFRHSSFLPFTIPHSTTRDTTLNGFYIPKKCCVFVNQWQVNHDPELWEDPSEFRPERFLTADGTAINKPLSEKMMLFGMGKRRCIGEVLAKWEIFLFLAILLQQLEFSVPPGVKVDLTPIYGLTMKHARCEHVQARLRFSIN

Consider `[O-][Cl+2]([O-])O`, for which the outcome in test [1] was inactive. Also, the Potency entry in [2], in test [3], in test [4], in [5], in test [6] and in test [7] was “inactive” throughout. Further, the Potency entry in test [8], in test [9], in [10], in test [11] and in [12] was “inactive” each time.

Regarding `COC(=O)c1ccccc1N`, the result in test [1] was inactive. For the same molecule, the Potency entry in [2], in [3], in [4], in test [5], in test [6] and in [13] was “inactive” each time. The Potency result in test [8], in test [11] and in [12] was “inactive” in each case.

Regarding `Cc1ccccc1O`, the outcome in test [1] was inactive. The Potency result in test [2], in test [3], in [4], in test [5], in [6] and in [13] was “inactive” in each case. Moreover, the Potency result in test [8], in test [9] and in [12] was “inactive” each time. Besides, the Potency in test [10] is 39.9 µM (active).

`C[C@]12CC[C@H]3[C@@H](CC[C@@]45O[C@@H]4C(O)=C(C#N)C[C@]35C)[C@@H]1CC[C@@H]2O`: the molecule was called inactive in test [1] and in test [15]. The Potency result in test [2], in [3], in test [16], in test [4], in [5] and in test [6] was “inactive” each time. Besides, the Potency result in [7], in test [8], in [9], in [10], in test [11] and in [12] was “inactive” throughout. The max activation in test [14] was -0.29% (inactive).

Turning to `O=Cc1cccc(Oc2ccccc2)c1`, the outcome in [1] was inactive. Besides, the Potency result in test [2], in test [3], in [4], in test [5], in test [6] and in [13] was “inactive” in each case. Moreover, the Potency result in test [7] and in test [12] was “inactive” throughout. Further, the Potency in [8] is 16 µM (active) and 71 µM (active).

`COC(=O)NS(=O)(=O)c1ccc(N)cc1`: the outcome in test [1] was inactive. Besides, the Potency result in [2], in test [3], in [4], in test [5], in test [6] and in test [13] was “inactive” throughout. Also, the Potency result in test [7], in [10], in test [11] and in test [12] was “inactive” in each case. The Potency in test [8] is 71.3 µM (active) and inactive.

Regarding `CCC[N+](=O)[O-]`, the result in [1] was inactive. For the same molecule, the Potency result in [2], in test [3], in test [4], in test [5], in test [6] and in test [13] was “inactive” throughout. The Potency entry in test [7], in [9], in test [11] and in test [12] was “inactive” throughout. Also, the Potency in [8] is 27.8 µM (active).

For the molecule `Clc1ccccc1Cl`, the call in [1] and in [15] was inactive. The Potency result in test [2], in test [3], in test [16], in [4], in test [5] and in test [6] was “inactive” in each case. The Potency entry in test [13], in [8], in test [9], in test [10], in test [11] and in [12] was “inactive” in each case. Moreover, in test [14], the max activation was -2.27% (inactive).
